The values that follow come from PubChem BioAssay AID455 (Sanford-Burnham Center for Chemical Genomics, 2006).

Among all 10,000 compounds or so, about 20 (0.2%) were called active.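 The calls were made as follows: active = a compound raising TNF-alpha-driven VCAM-1 surface staining, with its hit status upheld on visual or statistical review; inactive = the rest, including hits rejected on review.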 The sample as a whole holds a higher share of actives than the screen did.

This experiment can be described thus: enhancers of VCAM-1 display on endothelial cells, cell-based, plate reader, pooled HUVEC, TNFa stimulus (AID 455).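 As to augmentation: 0% = TNFa plus DMSO wells and 100% = a visually confirmed top hit.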 The settings on record: HUVEC TNFa-induced VCAM-1 immunofluorescence; active compounds read high,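 tested at 5 µM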.
Take `COc1ccccc1/C=C1/C(=N/O)C2CCN1CC2`: the augmentation is 81.5% (active).

For the compound `Cc1cccc(N2CCc3c2nc2ccccc2c3N)c1`, the augmentation result was “inactive”. With `O=C(CCCOc1ccc(Cl)cc1Cl)N1CCC2(CC1)OCCO2`, the augmentation result was “inactive”.

For the compound `O=C(Cn1ncc2c3ccccc3n(Cc3ccc(F)cc3)c2c1=O)N1CCC2(CC1)OCCO2`, the augmentation entry is “inactive”. On to `COc1ccc(C2SCC(=O)Nc3c2c(=O)[nH]n3C2CCCCCC2)cc1OC` (stereo not given), for which the augmentation entry is “inactive”.
